Experimental data reported in PubChem BioAssay.
The source made the active and inactive calls.

assay: probe aXIP binding to arrayed compounds – biochemical, NeuroSMM set, 635/667 nm fluorescence, primary screen (AID 1119); conditions: small-molecule microarray, higher = more signal, called active from +8 up or from −8 down;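 note: probe is the protein aXip251-270 applied at 1 µg/mL to compound-printed slides; binding of probe to printed compounds measured as 667 nm fluorescence plus signal to noise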

SMILES | composite Z-score
CN(C)CCCNC(=O)[C@@H]1c2ccccc2C(=O)N(C2CCCCC2)[C@H]1c1ccc(CO)cc1 | 0.245 (inactive)
COc1cc(NN2C(C(O)c3ccc(I)cc3)C=CC3C(=O)N(c4ccccc4)C(=O)C32)cc(OC)c1OC (configuration not stated) | 1.59 (inactive)
Cc1ccc([C@H]2C(C(=O)O)=C[C@@H](C(C)(C)C)N2S(=O)(=O)c2ccc(C)cc2)cc1 | 0.0172 (inactive)
CC(C)OC(=O)CC(=O)CC(O)c1ccc([N+](=O)[O-])cc1 (configuration not stated) | -0.314 (inactive)
NC(=O)N1C(=O)C2C(C1=O)C1C=C(CCCO)C2C(C2CC2)N1Cc1cccc(OC(F)(F)F)c1 (configuration not stated) | 0.547 (inactive)
CC(CO)N1C(=O)[C@@H]2[C@H]3C(=O)OCC=C[C@H]3OC23C=CCN(c2ccc(Cl)cc2)C(=O)[C@@H]13 (some centres not stated) | -0.243 (inactive)
NC(=O)[C@@H]1[C@H]2C(=O)O[C@H](c3ccccc3)[C@H](c3ccccc3)N2[C@H](c2ccc(OCCO)cc2)[C@@]12C(=O)Nc1ccc(C#CCCO)cc12 | 0.238 (inactive)
CCOC(=O)C[C@H]1[C@H](OC(=O)c2ccc(C(=O)c3ccccc3)cc2)[C@@H](NC(=O)CC(C)C)c2cc(OCCCO)ccc2N1C(=O)Cc1ccc(OC)cc1 | -0.0147 (inactive)
COCCCNC(=O)[C@@]1(c2ccc([N+](=O)[O-])cc2)CC(=O)N(CC23CC4CC(CC(C4)C2)C3)[C@@H]1c1ccc(CO)cc1I | 0.197 (inactive)
C=C(/C(=C/C[C@@H](OC(C)=O)c1ccc(CO)o1)c1cc(C(=O)OC)ccc1OC)C(C)C | -0.0662 (inactive)

assay: probe aNOTCH3 binding on compound microarray – biochemical, small-molecule microarray, 635/667 nm fluorescence, primary screen (AID 1120); conditions: higher = more signal;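 note: probe is a biotin-tagged antibody raised against NOTCH3 rather than NOTCH3 protein; score merges spot fluorescence near 667 nm with spot signal to noise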

SMILES | composite z-score
Cc1nc2cc(Br)ccc2c(=O)n1Cc1cccc(O)c1 | -0.119
C=C[C@@H](C)[C@H](O)c1ccc(OCCO)cc1 | -0.529
C=CCN1C(=O)[C@]2(O[C@H](CCO)[C@@H]([Si](C)(C)c3ccc(OC)cc3)[C@@H]2C)c2cc(NC(=O)c3ccc(OC)cc3)ccc21 | -0.0017
CCOC(=O)C[C@H]1[C@H](OC(=O)c2cc3ccccc3oc2=O)[C@@H](NC(=O)c2ccc3ccccc3c2)c2cc(OCCCO)ccc2N1C(=O)Cc1ccc(OC)cc1 | -0.0377
COc1ccc(C#Cc2ccc3c(c2)[C@]2(C(=O)N3)[C@H](c3ccc(OCCO)cc3)N3[C@H](c4ccccc4)[C@H](c4ccccc4)OC(=O)[C@H]3[C@@H]2C(=O)N2CCc3cc(OC)c(OC)cc3C2)cc1 | 0.233
COC(=O)c1c2oc(c1C(=O)OC)C(=O)N1CCC[C@H]1Cn1nncc1CN(Cc1ccccc1)C(=O)N[C@H](CO)CC2 | -0.134
COC(=O)C(CC#Cc1ccc2c(c1)[C@]1(C(=O)N2)[C@H](c2ccc(O)cc2)N2[C@H](c3ccccc3)[C@H](c3ccccc3)OC(=O)[C@H]2[C@@H]1C(=O)N1CCCCCCC1)C(=O)OC | 1.29
C=C[C@H](C)[C@H](OC(=O)Nc1ccc(OC)cc1)c1ccc(OCCO)cc1 | -0.279
[N-]=[N+]=NC[C@H](Cc1ccccc1)NC(=O)c1ccccc1 | 0.056
COc1ccc([Si](C)(C)[C@H]2[C@H](CC(=O)N3Cc4ccccc4C[C@H]3CO)O[C@@]3(C(=O)N(Cc4ccc(N5C(=O)c6cccc7cccc5c67)cc4)c4ccccc43)[C@@H]2C)cc1 | -0.0647
COc1ccc([Si](C)(C)[C@H]2[C@H](CC(=O)N3CCC[C@H]3CO)O[C@@]3(C(=O)N(Cc4ccc(N5CCC5=O)cc4)c4ccccc43)[C@@H]2C)cc1 | -0.0182
C=CCNC(=O)[C@H]1[C@@H]2C(=O)O[C@@H](c3ccccc3)[C@@H](c3ccccc3)N2[C@@H](c2ccc(OCCO)cc2)[C@]12C(=O)Nc1ccc(C#CCNC(N)=O)cc12 | 0.103
C=CCC(OC(C)=O)[C@@H]1[C@@H](N(Cc2cccc3ccccc23)C(=O)Cc2ccc(F)cc2)c2cc(OCCCO)ccc2N1C(=O)c1ccc(-c2ccccc2)cc1 (some centres not stated) | 0.0847
CC1CC/C=C\[C@H]2OC34C=CCN(CCN5CCOCC5)C(=O)[C@H]3N(C(C)CO)C(=O)[C@@H]4C2C(=O)O1 (some centres not stated) | -0.129
C=CCN1C(=O)[C@]2(O[C@H](CCO)[C@@H]([Si](C)(C)c3ccc(OC)cc3)[C@@H]2C)c2cc(N3C(=O)COc4ccccc43)ccc21 | 0.0039
CN(C)C(=O)[C@]1(CCS(=O)(=O)c2ccccc2)N=C(c2ccc(OCCCO)cc2)O[C@@H]1c1ccccc1 | 0.201
Cc1ccccc1C(O)C1C=CC2C(=O)NC(=O)C2N1Nc1ccc(Cl)cc1Cl (configuration not stated) | -0.0653
